TDP1 cell CPT = growth inhibition of DT40 Tdp1-/-;hTDP1 cells with camptothecin (screen for TDP1 inhibitors); chicken DT40 Tdp1-/-;hTDP1 cells + 20 nM CPT, ATP luminescence, 48 h; Potency, µM (doses to about 46.2 µM), inactives show at the top dose activity change, negative = growth inhibition, actives largely listed as inhibitors; 12% of 420,000 active; AID 686979; note: potency is the fitted concentration of half-maximal effect; nearly all actives have a fitted effect of over 55% in size
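Chicken DT40 Tdp1-/- cells stably complemented with human TDP1 were seeded at 400 cells/well in medium containing 20 nM camptothecin, exposed to pin-transferred compounds, and grown at 37 °C for at least 48 hr. Viability was read as ATP luminescence.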
HT1080NT lethal = kills 2HG-producing HT-1080-NT fibrosarcoma cells; HT-1080-NT fibrosarcoma viability, CellTiter-Glo ATP luminescence, 48 h; Potency, µM (series often up to 46.1 µM), for the others: top-dose activity, negative = less viability, usual class: cytotoxic; 1.6% of 360,000 active; AID 686970;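 note: NT is the 2HG producing partner of a matched IDH1 knockdown line; potency is the fitted concentration of half-maximal effect; 0% = DMSO-treated cells and -100% = media-only wells without cells; nearly all actives have a fitted effect of over 55% in size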
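Luminescent CellTiter-Glo readout after 48 hours of compound exposure at 37 degrees C defined viability of HT-1080-NT cells. Activity was normalized to DMSO wells and cell-free media wells; concentration-response curves were fitted and assigned curve classes.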
IL1B secr inh = blocks inflammasome-driven IL-1 beta release; THP-1 LPS/ATP IL-1B secretion, AlphaLISA, 16 h; hits give low values; activity change, % at 57.5 µM; 4.7% of 360,000 active; in the data active = activity change below about -50%; inconclusive = mostly about -30% to -49%
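THP-1 cells pretreated 1 hr with compounds (up to 57.5 uM final), then stimulated with LPS (250 ng/mL final) plus ATP (1.25 mM final); secreted IL-1B measured by AlphaLISA after 16 hr, decreased signal indicating inhibition.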
HT1080 IDH1KD tx = HT-1080 IDH1 knockdown cell toxicity (counter line); HT-1080 IDH1 knockdown viability, ATP luminescence, 48 h; Potency, µM (doses to about 46.1 µM), for the others: at the highest dose activity, negative = toxicity, usual class: cytotoxic; 2% of 360,000 active;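 note: potency is the fitted concentration of half-maximal effect; 0% = DMSO wells and -100% = cell-free medium wells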
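HT-1080-IDH1KD cells (IDH1 knocked down), 750/well in RPMI with 5% FBS, treated with compound 48 h at 37 degrees C. Viability by CellTiter-Glo luminescence, normalised to DMSO and no-cell wells; concentration-response curves classed.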
DT40 TDP1 no CPT = qHTS for Inhibitors of human tyrosyl-DNA phosphodiesterase 1 (TDP1): qHTS in cells in absence of CPT; DT40 Tdp1-/- hTDP1 cells, no CPT, ATP luminescence, 48 h; Potency, µM (series often up to 46.2 µM), for inactives: at the highest dose activity change, negative = growth inhibition, usual class: inhibitors; AID 686978, 2013; 15% of 420,000 active; note: potency is the fitted concentration of half-maximal effect; nearly all actives have a fitted effect of over 55% in size
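Camptothecin absent (DMSO only). Human TDP1-complemented DT40 knockout cells, 400 cells/well, 37 °C for minimum 48 hr; ATP measured via CellTiter-Glo, 30 min dark incubation, luminescence.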
* marks the source's active call; other numbers are inactive results; ! = not active in a repeat; [ ] = remark or other dose. Rows were chosen to be rich in hits. Some 19% of all compounds tested hit in one or more screens of this group. Unless noted, calls come from the whole dose curve; as a rule, active = well fitted curve in the direction sought with a large enough effect; inconclusive = small, poorly fitted or top-dose-only effect, or another doubt; inactive = no such curve, though single readings can be large; an effect the other way counts as inactive or inconclusive. Unless noted, % is set by controls: 0 for no effect and ±100 for the full control effect.

Results for C[C@H](NC(=O)[C@@H]1CCCN1C(=O)OC(C)(C)C)c1ccccc1 ?
TDP1 cell CPT: 12%; HT1080NT lethal: 14%; IL1B secr inh: 16; HT1080 IDH1KD tx: 2%; DT40 TDP1 no CPT: 6%

Results for CCN(CC)CCOc1ccc(Cc2ccccc2)cc1 ?
TDP1 cell CPT: 24µM*!; DT40 TDP1 no CPT: 21µM*!

How did CS(=O)(=O)c1ccc(Cl)c(C(=O)Nc2ccc3nc(N4CCOCC4)sc3c2)c1 do in these assays?
TDP1 cell CPT: inconclusive; HT1080NT lethal: -7%; IL1B secr inh: 35; HT1080 IDH1KD tx: -12%; DT40 TDP1 no CPT: inconclusive

Results for CCOc1cccc(CNCCO)c1OCc1ccc(Cl)cc1Cl ?
TDP1 cell CPT: 16µM*; HT1080NT lethal: -4%; IL1B secr inh: 0; HT1080 IDH1KD tx: -25%; DT40 TDP1 no CPT: 16µM*

Results for Cc1ccc(/C=C2\SC(=S)N(CCCC(=O)Nc3cccnc3)C2=O)cc1 ?
TDP1 cell CPT: inconclusive; HT1080NT lethal: 5%; IL1B secr inh: inconclusive; HT1080 IDH1KD tx: 9%; DT40 TDP1 no CPT: inconclusive

Results for Cc1nc2cc(-c3cccc(F)c3)nn2c(N2CCN(C(=O)c3ccco3)CC2)c1C ?
TDP1 cell CPT: 15µM*; HT1080NT lethal: -5%; IL1B secr inh: -14; HT1080 IDH1KD tx: -7%; DT40 TDP1 no CPT: 15µM*

How did CCCN1C(=O)c2ccccc2NC1c1ccc(Cl)c(Cl)c1 (stereo not drawn) do in these assays?
TDP1 cell CPT: inconclusive; HT1080NT lethal: 0%; IL1B secr inh: -1; HT1080 IDH1KD tx: -2%; DT40 TDP1 no CPT: inconclusive

How did CC(C)(C)OC(=O)NCCc1nnc(SCC(=O)Nc2ccc(Br)cc2)o1 do in these assays?
TDP1 cell CPT: 0%; HT1080NT lethal: 0%; IL1B secr inh: 9; HT1080 IDH1KD tx: -6%; DT40 TDP1 no CPT: -18%

What do the screens show for `CN(Cc1cn(C)c2ccccc12)C(=S)Nc1cc(F)cc(F)c1`?
TDP1 cell CPT: -25%; HT1080NT lethal: 1%; IL1B secr inh: -14; HT1080 IDH1KD tx: 0%; DT40 TDP1 no CPT: inconclusive

How did CCS(=O)(=O)c1ccc2oc(Nc3ccc(C(C)C)cc3)nc2c1 do in these assays?
TDP1 cell CPT: 16µM*; HT1080NT lethal: -11%; IL1B secr inh: -7; HT1080 IDH1KD tx: -10%; DT40 TDP1 no CPT: 23µM*

Results for Cc1cccc(C)c1-c1ccc(CN2C(CC(C)C)C(=O)N(Cc3cn(CC4CCCCC4)nn3)CCS2(=O)=O)cc1 (stereo not drawn) ?
TDP1 cell CPT: inconclusive; HT1080NT lethal: inconclusive; IL1B secr inh: -13; HT1080 IDH1KD tx: inconclusive; DT40 TDP1 no CPT: 23µM*

What do the screens show for `CN1CCN(C(N)=NC(=O)c2ccccc2)CC1`?
TDP1 cell CPT: -4%; HT1080NT lethal: 11%; IL1B secr inh: 13; HT1080 IDH1KD tx: 3%; DT40 TDP1 no CPT: -12%

What do the screens show for `COc1cccc(-c2c3c([nH]c(=O)c2C#N)CCc2cc(OC)ccc2-3)c1`?
TDP1 cell CPT: -10%; HT1080NT lethal: 4%; IL1B secr inh: 17; HT1080 IDH1KD tx: 20%; DT40 TDP1 no CPT: -23%

Results for CC(Nc1nc(-c2ccc(F)cc2)cs1)c1nc2cc(Cl)c(N3CCCCC3)cc2n1CCCO (stereo not drawn) ?
TDP1 cell CPT: 7.3µM*; HT1080NT lethal: 2%; IL1B secr inh: -7; HT1080 IDH1KD tx: inconclusive; DT40 TDP1 no CPT: 5.8µM*

How did CC(NC(=O)C(C)N1c2cccc3cccc(c23)S1(=O)=O)c1ccccc1 (stereo not drawn) do in these assays?
TDP1 cell CPT: inconclusive; HT1080NT lethal: -5%; IL1B secr inh: -20; HT1080 IDH1KD tx: -9%; DT40 TDP1 no CPT: -26%

Results for Cc1ccc(NC(=O)Nc2nnc(N(C)Cc3ccccc3)s2)cc1 ?
TDP1 cell CPT: -28%; DT40 TDP1 no CPT: -19%

Results for COc1ccc2c(c1OC)OCC(c1ccc(OC)c(OC)c1OC)C2 (stereo not drawn) ?
TDP1 cell CPT: 6%; DT40 TDP1 no CPT: -9%

What do the screens show for `O=C(CCC1CCCCC1)NCCN1C2=NC[C@@H](Cc3ccccc3)N2C[C@H]1Cc1ccc(O)cc1`?
TDP1 cell CPT: 16µM*; HT1080NT lethal: -18%; IL1B secr inh: 0; HT1080 IDH1KD tx: -16%; DT40 TDP1 no CPT: 16µM*

How did COc1ccc(-c2nc3ccccn3c2/N=C/c2ccc(OC)c(OC)c2)cc1O do in these assays?
TDP1 cell CPT: -20%; HT1080NT lethal: 9%; IL1B secr inh: -5; HT1080 IDH1KD tx: 13%; DT40 TDP1 no CPT: -24%

What do the screens show for `COc1ccc(CCNC(=O)c2ccc(N(C)S(=O)(=O)c3ccc(C)cc3)cc2)cc1`?
TDP1 cell CPT: inconclusive; HT1080NT lethal: -9%; IL1B secr inh: -2; HT1080 IDH1KD tx: -4%; DT40 TDP1 no CPT: 16µM*

How did CCCCCCCC(=O)OC[C@H](CO)OC(=O)CCCCCCC do in these assays?
TDP1 cell CPT: -12%[4.12 µM]; DT40 TDP1 no CPT: 5%[4.12 µM]

How did COc1cccc(-c2csc(N3CCN(C(=O)NC45CC6CC(CC(C6)C4)C5)CC3)n2)c1 do in these assays?
TDP1 cell CPT: inconclusive; HT1080NT lethal: -23%; IL1B secr inh: -10; HT1080 IDH1KD tx: inconclusive; DT40 TDP1 no CPT: 13µM*

What do the screens show for `CC[n+]1ccc(/C=C/c2ccc(N(C)C)cc2)c2ccccc21`?
TDP1 cell CPT: 0.073µM*; HT1080NT lethal: inconclusive; IL1B secr inh: -106*; HT1080 IDH1KD tx: 1.3µM*; DT40 TDP1 no CPT: 0.0065µM*

How did Nc1cc2nc3ccccc3oc-2cc1=O do in these assays?
TDP1 cell CPT: 2.1µM*; HT1080NT lethal: inconclusive; IL1B secr inh: 4; HT1080 IDH1KD tx: inconclusive; DT40 TDP1 no CPT: 1.8µM*

Results for COC(=O)CCC(C(=O)CN1C(=O)c2ccccc2C1=O)N1C(=O)c2ccccc2C1=O (stereo not drawn) ?
TDP1 cell CPT: inconclusive; HT1080NT lethal: 2%; IL1B secr inh: 0; HT1080 IDH1KD tx: 8%; DT40 TDP1 no CPT: inconclusive

What do the screens show for `Cc1ccccc1C(=O)N1CCc2c(cnc(C)c2CNC(=O)c2ccc3c(c2)OCO3)C1`?
TDP1 cell CPT: 6%[9.04 µM]; DT40 TDP1 no CPT: -24%

What do the screens show for `OC(COC(c1ccccc1)c1ccccc1)CN1CCc2ccccc2C1` (stereo not drawn)?
TDP1 cell CPT: inconclusive; HT1080NT lethal: -30%; IL1B secr inh: -87*; HT1080 IDH1KD tx: inconclusive; DT40 TDP1 no CPT: 21µM*

Results for N#Cc1cccc2c1-c1ccccc1/C2=N/NC(N)=S ?
TDP1 cell CPT: inconclusive; HT1080NT lethal: 6.5µM*; IL1B secr inh: -58*; HT1080 IDH1KD tx: 21µM*; DT40 TDP1 no CPT: 18µM*
